PubChem BioAssay (NCATS)
Inconclusive results are not listed. Activity calls are given as the source filed them. Calls follow the shape of the dose curve; as a rule, active = well fitted curve in the direction sought with a large enough effect; inconclusive = small, poorly fitted or top-dose-only effect, or another doubt; inactive = no such curve, though single readings can be large; an effect the other way counts as inactive or inconclusive.

Assays:
[1] = biological target: Rap guanine nucleotide exchange factor 3 (Homo sapiens) (UniProt O95398); experiment: Confirmatory qHTS for agonist of cAMP-regulated guanine nucleotide exchange factor 3 (EPAC1) (AID 1645881); also: nearly all actives have a fitted effect of over 75% in size; also: potency is read from the fitted curve at half-maximal effect;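 as to activation: EPAC1 catalysed release of BODIPY-GDP from Rap1B seen as fluorescence loss; 100% = effect of cAMP agonist control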
[2] = biological target: Rap guanine nucleotide exchange factor 4 (Homo sapiens) (UniProt Q8WZA2); experiment: Confirmatory qHTS for agonist of cAMP-regulated guanine nucleotide exchange factor 4 (EPAC2) (AID 1645884);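 also: nucleotide exchange releases bodipy-GDP from Rap1 and this lowers its fluorescence; % is scaled to controls: 0 for no effect and ±100 for the full control effect; nearly all actives have a fitted effect of over 65% in size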
[3] = biological target: Rap guanine nucleotide exchange factor 4 (Homo sapiens) (UniProt Q8WZA2); experiment: Confirmatory qHTS for antagonist of cAMP-regulated guanine nucleotide exchange factor 4 (EPAC2) (AID 1645885); also: nearly all actives have a fitted effect of over 25% in size; also: potency is read from the fitted curve at half-maximal effect; as to activity change, negative = inhibition: % is scaled to controls: 0 for no effect and ±100 for the full control effect
[4] = biological target: Rap guanine nucleotide exchange factor 3 (Homo sapiens) (UniProt O95398); experiment: Counterscreen qHTS for antagonist of cAMP-regulated guanine nucleotide exchange factor 3 (EPAC1) (AID 1645888);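 also: fluorescence loss as bound BODIPY-GDP is released from Rap1B; % of control where 0% means no effect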
Summary of the method: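 Measured: fluorescence of BODIPY-GDP bound to Rap1B, which falls as exchange proceeds. Conditions include 50 uM competing GDP, 5 and 30 min reads, and a later cAMP challenge for antagonist detection.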

Sequence of Rap guanine nucleotide exchange factor 3 (Homo sapiens) (O95398 whole entry, looked up): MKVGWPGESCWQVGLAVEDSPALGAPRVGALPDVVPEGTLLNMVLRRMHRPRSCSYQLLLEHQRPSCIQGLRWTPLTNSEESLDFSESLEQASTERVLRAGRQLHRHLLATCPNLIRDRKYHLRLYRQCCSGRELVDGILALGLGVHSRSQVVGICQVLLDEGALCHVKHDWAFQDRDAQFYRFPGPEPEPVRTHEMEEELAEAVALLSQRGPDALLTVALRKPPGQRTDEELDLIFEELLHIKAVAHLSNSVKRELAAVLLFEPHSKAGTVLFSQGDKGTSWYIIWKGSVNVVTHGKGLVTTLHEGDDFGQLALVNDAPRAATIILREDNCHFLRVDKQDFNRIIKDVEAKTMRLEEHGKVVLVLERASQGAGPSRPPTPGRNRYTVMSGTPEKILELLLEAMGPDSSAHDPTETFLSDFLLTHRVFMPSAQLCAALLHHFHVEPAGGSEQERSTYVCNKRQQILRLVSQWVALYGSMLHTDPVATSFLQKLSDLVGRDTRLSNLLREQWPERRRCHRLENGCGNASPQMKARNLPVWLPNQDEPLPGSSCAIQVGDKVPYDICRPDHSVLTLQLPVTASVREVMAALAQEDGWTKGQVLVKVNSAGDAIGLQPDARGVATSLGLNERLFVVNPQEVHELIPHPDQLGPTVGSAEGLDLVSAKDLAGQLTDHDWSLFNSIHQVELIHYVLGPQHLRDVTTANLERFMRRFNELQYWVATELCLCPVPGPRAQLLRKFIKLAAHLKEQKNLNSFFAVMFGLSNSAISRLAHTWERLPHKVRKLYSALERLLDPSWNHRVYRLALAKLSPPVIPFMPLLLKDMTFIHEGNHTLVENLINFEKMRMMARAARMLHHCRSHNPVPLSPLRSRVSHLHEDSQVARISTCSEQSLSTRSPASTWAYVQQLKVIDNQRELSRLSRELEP
Sequence of Rap guanine nucleotide exchange factor 4 (Homo sapiens) (Q8WZA2 whole entry, looked up): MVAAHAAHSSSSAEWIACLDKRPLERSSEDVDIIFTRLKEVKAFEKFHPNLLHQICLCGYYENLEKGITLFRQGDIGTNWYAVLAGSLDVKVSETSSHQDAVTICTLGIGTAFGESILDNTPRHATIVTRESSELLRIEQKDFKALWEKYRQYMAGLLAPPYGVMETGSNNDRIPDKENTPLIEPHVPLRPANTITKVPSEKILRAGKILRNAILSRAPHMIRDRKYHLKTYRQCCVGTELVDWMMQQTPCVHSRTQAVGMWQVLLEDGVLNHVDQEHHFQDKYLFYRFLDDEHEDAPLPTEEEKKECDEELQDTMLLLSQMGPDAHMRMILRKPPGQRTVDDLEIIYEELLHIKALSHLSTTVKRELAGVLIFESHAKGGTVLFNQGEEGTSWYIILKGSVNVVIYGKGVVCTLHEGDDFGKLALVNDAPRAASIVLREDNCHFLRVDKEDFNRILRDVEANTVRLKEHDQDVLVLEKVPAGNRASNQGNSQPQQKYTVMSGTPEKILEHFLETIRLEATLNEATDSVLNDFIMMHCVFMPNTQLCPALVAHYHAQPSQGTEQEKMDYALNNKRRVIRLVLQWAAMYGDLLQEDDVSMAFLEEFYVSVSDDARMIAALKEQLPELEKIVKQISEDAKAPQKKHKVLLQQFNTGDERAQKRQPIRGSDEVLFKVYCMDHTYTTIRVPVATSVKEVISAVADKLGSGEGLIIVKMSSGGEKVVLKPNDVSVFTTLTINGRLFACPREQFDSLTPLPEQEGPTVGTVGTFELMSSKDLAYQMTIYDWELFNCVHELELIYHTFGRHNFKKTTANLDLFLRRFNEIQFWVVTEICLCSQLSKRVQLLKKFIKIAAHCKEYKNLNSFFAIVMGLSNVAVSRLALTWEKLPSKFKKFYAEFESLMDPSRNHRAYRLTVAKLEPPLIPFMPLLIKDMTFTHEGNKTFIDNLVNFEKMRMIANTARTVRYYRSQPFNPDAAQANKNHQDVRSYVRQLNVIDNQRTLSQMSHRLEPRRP

O=C1NC[C@@H](Cc2cccc3ccccc23)N(CCc2cc(C(F)(F)F)cc(C(F)(F)F)c2)C1=O
inactive: Potency [1] | Potency [2] | Potency [3]

C#CCN(Cc1nc(N2CCOCC2)c2ccc(Cl)cc2n1)Cc1ccco1
inactive: Potency [1] | Potency [2]
active: Potency [3] 17.5 µM

Cc1cc(C)cc(OCC(=O)OCC(=O)NC2CCCCCCC2)c1
inactive: Potency [1] | Potency [2] | Potency [3]

CSc1cccc(N2CC(C(=O)Nc3cccc(S(=O)(=O)N4CCCC4)c3)CC2=O)c1 (configuration not stated)
inactive: Potency [1] | activation [2] 4.48% [at 17.1 µM, percent relative to cAMP agonist control] | Potency [3]

CCc1nc2ccc(C(=O)Nc3ccc(OC)c(OC)c3)cn2c1N(C)CCC(C)C
inactive: Potency [1] | activation [2] 6.16% [at 17.1 µM, percent relative to cAMP agonist control] | Potency [3]

Cc1cc(SCC(=O)c2ccc(O)c(O)c2)n2nc(C)c(-c3ccccc3)c2n1
inactive: Potency [1] | Potency [2] | Potency [3] | Potency [4]

O=C(NCCCN1CCOCC1)c1ccc2c(c1)N(Cc1cccc(Cl)c1)C(=O)c1ccccc1S2
inactive: Potency [1] | Potency [2] | Potency [3] | Potency [4]

Cn1c(=O)c2c(-c3ccccc3Br)n(Cc3ccccc3)cc2n(C)c1=O
inactive: Potency [1] | Potency [2] | Potency [3] | Potency [4]

COc1cc(NC(=O)c2cccc([N+](=O)[O-])c2)ccc1NC(=O)c1ccco1
inactive: Potency [1] | Potency [2] | Potency [3] | Potency [4]

COc1cc(/C=C2\SC(=S)N(CCCCC(=O)O)C2=O)ccc1OS(=O)(=O)c1ccc(C)cc1
inactive: Potency [1] | activation [2] -4.35% [at 17.1 µM, percent relative to cAMP agonist control] | Potency [3] | activity change, negative = inhibition [4] -18.6% [at 30.8 µM]

C/C(=N\Nc1nc2ccccc2[nH]1)c1cc2ccccc2o1
inactive: Potency [1] | activation [2] 1.22% [at 17.1 µM, percent relative to cAMP agonist control] | Potency [3] | activity change, negative = inhibition [4] -0.654% [at 30.8 µM]

CCCOc1ccc(/C=C2/C(=O)ON=C2C)cc1Cl
inactive: Potency [1] | Potency [2] | Potency [3] | Potency [4]

Cc1c(C)c2ccc(OCC(=O)Nc3ccc(S(N)(=O)=O)cc3)c(C)c2oc1=O
inactive: Potency [1] | Potency [2] | Potency [3] | Potency [4]

N#CCC(=O)N/N=C/c1coc2ccccc2c1=O
inactive: Potency [1] | Potency [2] | Potency [3] | Potency [4]

CCn1c(C(=O)N2CCc3ccccc3C2)cc2sccc21
inactive: Potency [1] | Potency [2] | Potency [4]
active: Potency [3] 53.6 µM

Nc1ccc2c(c1)C(=O)C(=O)c1ccccc1-2
inactive: Potency [1] | Potency [2] | Potency [3] | Potency [4]

CCCCc1ccc(NS(=O)(=O)c2cc3c4c(c2)CC(=O)N4CCC3)cc1
inactive: Potency [1] | Potency [2] | Potency [3] | Potency [4]

Cc1nc(-c2ccc(Cl)cc2)sc1CCNC(=O)c1cccs1
inactive: Potency [1] | Potency [2] | Potency [3] | Potency [4]

CC(C)C(CCNC(=O)CC(Cc1ccccc1)c1ccco1)c1ccco1 (configuration not stated)
inactive: Potency [1] | activation [2] 3.03% [at 17.1 µM, percent relative to cAMP agonist control] | Potency [3] | activity change, negative = inhibition [4] 24.9% [at 30.8 µM]

Cc1cccc(C(=O)OCC(=O)c2ccc(CC(=O)N3CCOCC3)s2)c1C
inactive: Potency [1] | Potency [2] | Potency [3] | Potency [4]

Cc1ccc(CNc2nc(NCc3ccccc3)nc3ccsc23)c(C)c1
inactive: Potency [1] | Potency [2] | Potency [3] | Potency [4]

O=C(CSc1nnc(-c2cnccn2)n1Cc1ccco1)c1ccc(Cl)cc1
inactive: Potency [1] | Potency [2] | Potency [3] | Potency [4]

Fc1ccc(/C=C2\CCCC3=C2Nc2ncnn2C3c2ccc(F)cc2)cc1 (configuration not stated)
inactive: Potency [1] | activation [2] 4.94% [at 17.1 µM, percent relative to cAMP agonist control] | Potency [3] | activity change, negative = inhibition [4] -4.64% [at 30.8 µM]

COc1ccc(C(=O)N(Cc2ccco2)Cc2ccc(C)o2)cc1
inactive: Potency [1] | Potency [2] | Potency [3] | Potency [4]

CC1=NN(c2ccccc2)C(=O)C1=Cc1ccccc1
inactive: Potency [1] | activation [2] -2.46% [at 17.1 µM, percent relative to cAMP agonist control] | Potency [3] | activity change, negative = inhibition [4] 42% [at 30.8 µM]

CCCc1ccc2oc(C(=O)NCCc3nc(C(=O)OCC)cs3)c(C)c2c1
inactive: Potency [1] | activation [2] -3.74% [at 17.1 µM, percent relative to cAMP agonist control] | Potency [3] | activity change, negative = inhibition [4] -14.7% [at 30.8 µM]

Cc1cccc(C)c1NC(=O)Cn1c(=O)n(Cc2ccc(C(=O)NCc3ccco3)cc2)c(=O)c2sccc21
inactive: Potency [1] | Potency [2] | Potency [3] | Potency [4]

COc1cc(C2NC(=O)c3c(sc4c3CCN(C)C4)N2)cc(Br)c1OC(=O)c1ccc(C)cc1 (configuration not stated)
inactive: Potency [1] | Potency [2] | outcome [3] inactive [at 12.7 µM] | Potency [4]

COc1ccc(/C=C/C(=O)Oc2ccc(C)c(C)c2)cc1OC
inactive: Potency [1] | Potency [2] | Potency [3] | Potency [4]

Clc1cccc(Cc2c(-c3ccco3)nc3ccc(Br)cn23)c1
inactive: Potency [1] | activation [2] 2.6% [at 17.1 µM, percent relative to cAMP agonist control] | Potency [3] | activity change, negative = inhibition [4] -13.4% [at 30.8 µM]

O=C1NC(=O)C(=Cc2ccccc2[N+](=O)[O-])S1
inactive: Potency [1] | activation [2] 5.36% [at 17.1 µM, percent relative to cAMP agonist control] | Potency [3] | activity change, negative = inhibition [4] 0.254% [at 30.8 µM]

Cc1ccc(Cl)cc1N1CCN(C(=O)c2ccc(C)c(-n3c(C)nc4cccnc43)c2)CC1
inactive: Potency [1] | Potency [2] | outcome [3] inactive [at 12.7 µM] | Potency [4]

O=c1[nH]cc(N=Cc2cc(Cl)cc(Cl)c2O)c(=O)[nH]1
inactive: Potency [1] | Potency [2] | Potency [3] | Potency [4]

Cn1c(SCC(=O)c2cc(Cl)c(Cl)s2)nnc1-c1ccco1
inactive: Potency [1] | Potency [2] | Potency [3] | Potency [4]

O=C(O)CC/C(=C/c1cccc(NC(=O)c2ccccc2Cl)c1)c1nc2ccccc2s1
inactive: Potency [2] | Potency [3] | Potency [4]
active: Potency [1] 100 µM

COc1ccc(NC(=S)N(CCCN2CCOCC2)C(C)c2cc3cccc(OC)c3o2)cc1 (configuration not stated)
inactive: Potency [1] | Potency [2] | Potency [3] | Potency [4]

CCOC(=O)c1ccc(-n2c(N)c(C(=O)OC)c3nc4ccccc4nc32)cc1
inactive: Potency [1] | Potency [2] | outcome [3] inactive [at 12.7 µM] | Potency [4]

Cc1cccc(N2CCN(C(=O)c3[nH]c(C(F)(F)F)nc3-c3ccccc3)CC2)c1C
inactive: Potency [1] | Potency [2] | Potency [3] | Potency [4]

CC(c1ccccc1)n1cc2c(c1-c1ccccc1Br)c(=O)n(C)c(=O)n2C (configuration not stated)
inactive: Potency [1] | Potency [2] | Potency [3] | Potency [4]

COc1ccccc1NC(=O)c1ccccc1NS(=O)(=O)c1cccs1
inactive: Potency [1] | Potency [2] | Potency [3] | Potency [4]

Cc1occc1-c1nnc(SCC(=O)c2cc3ccccc3oc2=O)o1
inactive: Potency [1] | activation [2] -0.174% [at 17.1 µM, percent relative to cAMP agonist control] | Potency [3] | activity change, negative = inhibition [4] -0.143% [at 30.8 µM]

CN(CC(=O)Nc1cccc(F)c1)C(=O)c1cccc(S(=O)(=O)N2CC3(C)CC2CC(C)(C)C3)c1 (configuration not stated)
inactive: Potency [1] | activation [2] 8% [at 17.1 µM, percent relative to cAMP agonist control] | Potency [3] | activity change, negative = inhibition [4] -23.1% [at 30.8 µM]

COc1ccc(OC)c(NC(=O)C(C)Oc2ccc(Br)cc2)c1 (configuration not stated)
inactive: Potency [1] | Potency [2] | Potency [3] | Potency [4]

O=C(Nc1cc(S(=O)(=O)Nc2ccc(Cl)cc2)ccc1O)c1ccc(S(=O)(=O)N2CCCCCC2)cc1
inactive: Potency [1] | Potency [2] | Potency [3] | Potency [4]

OCCCNc1ncnc2oc(-c3ccccc3)c(-c3ccccc3)c12
inactive: Potency [1] | activation [2] 0.534% [at 17.1 µM, percent relative to cAMP agonist control] | Potency [3] | activity change, negative = inhibition [4] -6.04% [at 30.8 µM]

CCOC(=O)C1=CCN(S(=O)(=O)c2ccccc2Cl)C1c1ccc(Cl)c(Cl)c1 (configuration not stated)
inactive: Potency [1] | activation [2] 4.1% [at 17.1 µM, percent relative to cAMP agonist control] | Potency [3] | activity change, negative = inhibition [4] -3.01% [at 30.8 µM]

CCOc1ccccc1NC(=O)C1CCN(c2nc(-c3ccc(OC)cc3)no2)CC1
inactive: Potency [1] | activation [2] 2.09% [at 17.1 µM, percent relative to cAMP agonist control] | Potency [3] | activity change, negative = inhibition [4] -14.4% [at 30.8 µM]

Cc1ccc(N(Cc2ccc([N+](=O)[O-])cc2)C(=O)c2ccco2)cc1
active: Potency [3] 15.1 µM
inactive: Potency [1] | Potency [2] | Potency [4]
